In the library only some 0.45% were active in any assay of this set; here they are far more common.
FMDV Renilla – shows antiviral activity in FMDV Renilla assay; FMDV replicon cells, Renilla luciferase signal; Potency, µM (titrated, usually from 57.5 µM), for inactives: at the highest dose activity change, negative = inhibition, usual class: inhibitors; 120,000 compounds, 0.32% hits; AID 1745857; also: nearly all actives have a fitted effect of over 55% in size
FMDV antiviral – antivirals against foot and mouth disease virus. FMDV antiviral cell assay, firefly luciferase signal. Potency, µM (highest dose often 57.5 µM), without a hit: top-dose activity change, negative = inhibition, hits mostly inhibitors. 120,000 compounds, 0.23% hits. AID 1745856; also: nearly all actives have a fitted effect of over 60% in size
* hit, by the source's call; ? = inconclusive; [ ] = remark or other dose. Calls follow the shape of the full dose curve. % is scaled to controls: 0 for no effect and ±100 for the full control effect; potency is read from the fitted curve at half-maximal effect.

SMILES | FMDV Renilla | FMDV antiviral
O=Cc1cc(Cl)c(O)c(Br)c1 | -6% | 5%
COc1ccccc1C(=O)Nc1nc(-c2ccc(Br)cc2)ns1 | -4% | -3%
CN(C)C(CNc1oc(-c2cccc3ccccc23)nc1C#N)c1cccs1 (stereo not drawn) | -4% | 11%
COC(=O)c1ccc(/C=N/OCc2ccccc2Cl)cc1 | 10% | 0%
Cc1nc2cc(-c3ccccc3)nn2c(C)c1CCC(=O)Nc1ccc(F)cc1 | -3% | 3.2µM*
COC(=O)c1ccc(COc2ccc3c(-c4ccc(F)cc4)noc3c2)cc1 | 16% | 16%
Cn1c(=O)c2c(ncn2Cc2ccc(F)cc2)n(C)c1=O | -6% | 8%
COc1ccc(OC)c(C(=O)Oc2ccc(C#N)cc2)c1 | 10% | 48%
N#Cc1ccc(OC(=O)c2ccc(N3CCOCC3)nc2)cc1 | 13% | 0%
COC(=O)Cc1c(C)c2ccc(OCc3ccccc3F)c(C)c2oc1=O | 16% | 173%
CN(Cc1cccs1)C(=O)c1cccc(S(=O)(=O)N2CCCC2)c1 | 12% | 5%
COc1ccccc1N1CCN(C(=O)C2CCCN(S(=O)(=O)c3ccc4c(c3)CCCN4C(C)=O)C2)CC1 (stereo not drawn) | 25µM* | ?
C=CCN(CC#Cc1ccccc1)Cc1ccc2c(c1)OCO2 | 6% | 29%
CC1OC(OC2CCC3(C=O)[C@H]4CCC5(C)C(C6=CC(=O)OC6)CCC5(O)[C@@H]4CCC3(O)C2)CC2OC(C)(C)OC12 (stereo partly drawn) | 1.3µM* | 1µM*
CCCCNC(=S)NN=C1CCCC1 | 2% | 16%
CNC(=O)c1cccc(OCc2coc(-c3cccc(F)c3)n2)c1 | 13µM* | -16%
COc1ccc(C(=O)N2CCC(c3nc4ccccc4s3)CC2)cc1Cl | ? | 28µM*
O=C(Nc1ccncc1)c1ccc(SC(F)(F)F)cc1 | 20µM* | ?
O=C(Nc1ccncc1)c1cccc(OCc2ccc(F)cc2)c1 | 6.3µM* | ?
Cc1ccc(NC(=O)c2ccc3c(c2)NC(=O)c2ccccc2S3)cc1 | 6.3µM* | ?
CCCCCN1CCN(c2nc3c(c(=O)[nH]c(=O)n3C)n2CCCc2ccccc2)CC1 | 2% | 5%
COc1ccc(-c2noc(CCCC(=O)Nc3ccc(S(=O)(=O)N4CCCCCC4)cc3)n2)cc1 | ? | 32µM*
O=C(NCc1ccc(-c2nc3ccccc3s2)o1)c1ccc(F)cc1F | -25% | 10%
Cc1ccc(OCC(O)Cn2c(N)nc3c2c(=O)n(C)c(=O)n3C)cc1 (stereo not drawn) | -14% | 3%
CCCCc1ccc(NC(=O)COc2cccc3c(=O)n(C)ccc23)cc1 | 8.9µM* | ?
SMILES | FMDV Renilla | FMDV antiviral
CCOC(=O)c1cnc2ccc(C(=O)OC)cc2c1Nc1ccc(C(C)=O)cc1 | 1% | 0%
Cc1ccccc1CNCCN1CCCC1 | 0% | -8%
Cn1nc(CC(=O)Nc2ccc(O)cc2)c2ccccc2c1=O | -24% | ?
COc1cccc(C(=O)N2CCC(c3nc4ccccc4s3)CC2)c1 | -4% | -8%
Cc1cccc(N2CCN(c3ncnc4c3nc3n4CCCCC3)CC2C)c1 (stereo not drawn) | 2.5µM* | 2.8µM*
COc1ccc(C(=O)Nc2ccc3nc(SCC(=O)N(C)c4ccccc4)sc3c2)cc1 | 28µM* | ?
CCCCCCc1ccc(C(=O)Oc2ccc(Cl)cc2)cc1 | -7% | -7%
CCN1CCN(c2nc3c(c(=O)[nH]c(=O)n3C)n2Cc2ccc(Br)cc2)CC1 | -13% | -4%
CCCCOC(=O)c1ccc(NC(=O)c2cc(=O)c3ccccc3o2)cc1 | -5% | -19%
CCCNc1nc(-c2ccc(Cl)cc2)c(CC(=O)O)s1 | 12% | 27%
COc1ccc(CN2CCc3c(c(=O)n4ncc(C(=O)N5CCN(c6ccccc6OC)CC5)c4n3C)C2)cc1 | 1.8µM* | 2.8µM*
O=C1CC(c2ccccc2O)Cc2nc(N3CCN(c4cccc(C(F)(F)F)c4)CC3)ncc21 (stereo not drawn) | 4µM* | 8.9µM*
CCOC(=O)NC(OCc1ccccc1)(C(=O)OC)C(F)(F)F (stereo not drawn) | -6% | 0%
CCCN(CCC)Cc1csc2c1CCCC2 | 4% | -6%
O=C(NC1CCCC1)c1ccc2c(c1)N(Cc1ccccc1)C(=O)c1ccccc1S2 | ? | 25µM*
CCOc1ccc(Nc2nc(N3CCOCC3)c3cnn(C)c3n2)cc1 | 3% | 2%
Cc1ccc(NCc2nc3ccccc3n2CCOc2ccccc2C)cc1 | 55% | 31%
CC(Oc1ccc(Cl)cc1Cl)C(=O)NN (stereo not drawn) | -7% | 8%
Cc1c(-c2ccccc2)oc2c(C(=O)OCC(=O)Nc3c(F)cccc3F)cccc2c1=O | 25% | 0%
COc1ccc(CCNCc2ccc(Br)cc2)cc1 | 13µM* | 0%
COc1ccc(N2C(=O)CN(Cc3ccc4c(c3)OCO4)[C@H]3CS(=O)(=O)C[C@H]32)cc1Cl | 6% | 1%
COc1ccccc1/C=C/C(=O)c1ccc(C)cc1OC | 31% | 0%
